The campaign covered roughly 48,000 compounds. About 13,000 (27%) showed an effect of 50% or more. The list shows a part of the results.
Each compound was assayed on Wolbachia pipientis (assay: Anti-Wolbachia Cell-Based Screen). Conditions: 5 µM.
Assay type: functional
Set-up: scale not given: in the data most compounds retested in dose-response had high values

Row | SMILES | Percent Effect [%]
1 | CCc1nc(CNCC2CCCN2c2cc(NC)ncn2)cs1 (configuration not stated) | 9.196
2 | Cc1ccc2c(c1)N(C(=O)c1c[nH]c(C)cc1=O)CC(C)O2 (configuration not stated) | 67.22
3 | CN(C)C(=O)Cn1cc(C(=O)N2CCCc3cccc(F)c32)nn1 | 105.3
4 | CCOCCC(=O)N1CCCC(c2ncc[nH]2)C1 (configuration not stated) | -13.21
5 | CNC(=O)[C@H]1C[C@@H]2CN(C(=O)NC(C)C)C[C@H]1O2 | -20.87
6 | COc1ccccc1CCNC(=O)CN1CCCC1c1noc(C)n1 (configuration not stated) | -5.748
7 | CN(C)c1ccccc1C(=O)N1CCCC(c2ccc(C(=O)O)cc2)C1 (configuration not stated) | 127.7
8 | Cc1ccc(CNCc2ccc(-n3nc(C)cc3C)nc2)cc1 | -14.48
9 | Cc1ccc(N(CC(=O)NCc2nnc3n2CCC3)S(C)(=O)=O)cc1 | -5.606
10 | Cc1ncnc2c1CCN(CC(=O)N(C)C)CC2.O=C(O)C(F)(F)F | 112
11 | COc1cccc2c(=O)n(CCN3CCNCC3)cnc12 | 4.244
12 | CCN1CCN(CCCNC(=O)c2cc3ccc(C)cc3nc2C)CC1 | 26.08
13 | C1CC(CN2CC[C@@H]3O[C@@H](c4nnc(C5CC5)o4)C[C@H]3C2)CCO1 | 104.3
14 | CCN1CCOCC12CCN(C(=O)Cc1cccs1)CC2.O=C(O)C(F)(F)F | 0.8444
15 | Cc1ncsc1CN1CCC2(CC1)CC(=O)N(Cc1ccc(Cl)cc1)C2 | -0.4744
16 | O=C(NCCC1CN(Cc2c[nH]cn2)CCO1)Nc1ccccc1 (configuration not stated) | -0.1872
17 | COCCC1CCCCN1C(=O)c1coc(COc2ccccc2F)n1 (configuration not stated) | 108.5
18 | Nc1cc(C(=O)N2CCOC(Cc3cccc(C(F)(F)F)c3)C2)ccn1 (configuration not stated) | -0.1683
19 | COc1cccc2c1OCCCN(Cc1ncccc1C(=O)O)C2 | 13.59
20 | CCc1nc(CN(C)C2CCN(CCNS(=O)(=O)CC)C2)no1 (configuration not stated) | 8.032
21 | CN1CCOC(CN(C(=O)CCc2ccco2)c2nccs2)C1 (configuration not stated) | 89.12
22 | Cc1cc(C(=O)N2CCNC(=O)C2)c(C)n1Cc1ccccn1 | -1.908
23 | CCSCCNC(=O)c1ccc(S(=O)(=O)N2C[C@@H]3C[C@H]2CN3)cc1 | -8.721

Row | SMILES | Percent Effect [%]
24 | CCCc1nc(C)cc(NCc2ccc(S(N)(=O)=O)cc2)n1 | 98.3
25 | CN1CCC(Oc2ccc(NC(=O)c3ccccc3)cc2)CC1 | 6.259
26 | Cc1ccc(C(=O)N2CC3(CCCCC3)c3cc(C(=O)O)ccc32)cn1.O=C(O)C(F)(F)F | -4.08
27 | O=C(CCc1ccco1)Nc1cccc(S(=O)(=O)C(F)F)c1 | 1.803
28 | Cc1nc(C(C)C)cc(N2CCC3(CCC(=O)N(CC4CC4)C3)CC2)n1 | 0.1735
29 | O=C(C1CCCO1)N1CCC2(CC1)COCCN(Cc1cccnc1)C2.O=C(O)C(F)(F)F.O=C(O)C(F)(F)F (configuration not stated) | 128.2
30 | CCCc1nc(C(=O)NC(COC)c2ccnn2C)cs1 (configuration not stated) | 113.9
31 | Cc1cccc2c1nc(CCO)n2-c1ccc(NS(C)(=O)=O)nc1 | -11.32
32 | COc1ccc(CC(=O)N2CC[C@@H]3[C@H](CC2)N(C)CCS3(=O)=O)cc1.O=C(O)C(F)(F)F | 16.94
33 | CN(C)c1cc2c(nn1)CCN(C(=O)C1CCc3ccccc31)C2 (configuration not stated) | -4.6
34 | CC(C)n1cc(C(=O)N2Cc3ccccc3OC3(CCOCC3)C2)cn1 | -9.745
35 | Cc1n[nH]c(C(=O)NCc2ccnc(OCC(F)(F)F)c2)c1Br | -11.41
36 | CNC(=O)c1ccc(C2CN(C(=O)c3cncs3)CCO2)nc1 (configuration not stated) | -5.383
37 | O=C(NC1CCCCNC1=O)c1cc2ccccc2[nH]c1=O (configuration not stated) | 20.65
38 | Cc1nnc(N(CCC#N)CCC#N)s1 | 120.1
39 | Cc1cc(C(=O)NC(C)CC(=O)c2cccs2)n(C)n1 (configuration not stated) | 104.4
40 | CN1C(=O)CC(N(C)Cc2nc3ccccc3c(=O)[nH]2)C1=O (configuration not stated) | -8.963
41 | CN1CCC2(CCN(c3ncc(F)cn3)CC2)C1=O.O=C(O)C(F)(F)F | 5.555
42 | Cc1ccc(NC(=O)N2C[C@H]3CC[C@@H]2CN(Cc2cscn2)C3)cc1 | 4.002
43 | CO[C@H]1CC[C@H]2[C@H]1OCCN2C(=O)CCOc1ccccc1 | 104.1
44 | O=c1c2cnc(N3CCCCC3)nc2ccn1-c1ccccc1F | 37.48
45 | CC1=Nc2c(c(=O)[nH]n2C2CCCC2)C(c2cccc(O)c2)S1 (configuration not stated) | 4.051
46 | Nc1cc(C(=O)N2CCCC3(C=Cc4ccccc4O3)CC2)ccn1 (configuration not stated) | -15.12

Row | SMILES | Percent Effect [%]
47 | COc1ccc(F)cc1C(C(=O)O)N1CCSCC1 (configuration not stated) | -3.942
48 | Cc1cc(C)n(CC2CCCCN2Cc2cscn2)n1 (configuration not stated) | 2.934
49 | CC(NC(=O)C1=NN(C)C(=O)CC1)c1ccc(F)cc1F (configuration not stated) | -12.15
50 | Cc1cccc(N(CCC#N)S(=O)(=O)CC2CCCCO2)c1 (configuration not stated) | -8.784
51 | COCCN1CCCc2sc(C(=O)N3CCCN(C)CC3)nc21.O=C(O)C(F)(F)F | -1.049
52 | O=C(CN1CCCNC1=O)Nc1ccccc1SC(F)(F)F | 20.21
53 | CC(C)c1ccc(CS(=O)(=O)CC(=O)NCc2ccccc2F)cc1 | -59.22
54 | Cc1ccsc1CNC(=O)CCc1c(C)nc2cc(O)nn2c1C | 106.8
55 | Cc1ccc(C(=O)N2CCC3(CCC(=O)N(CCN(C)C)C3)CC2)nc1 | 13.38
56 | Cl.NC(=O)c1ccc(CNC2CC2)cc1 | 11.53
57 | Nc1nc(CCNc2ncnc3c2CCN(C(=O)C2CC2)C3)cs1 | -7.691
58 | Cc1ccc2nc(-c3cnc(N)nc3)c(C)c(C(=O)N(C)C)c2c1 | 2.177
59 | O=c1c2cccc(F)c2ncn1CCN1CCNCC1 | -5.542
60 | COc1ccccc1C1CCN(c2ccc3cc[nH]c3n2)CC1 | 26.71
61 | CC(C)c1cc(NC(=O)CN2CCc3nn(C)c(=O)cc3C2)on1 | -16.14
62 | CC(=O)N[C@@H]1CN(C(=O)c2ccncc2)C[C@H]1c1ccc(C)cc1 | -2.552
63 | Cn1cnnc1C1CCCN(C(=O)NCc2ccccn2)C1 (configuration not stated) | 107.2
64 | CC(C)c1ccc(-n2ncc(C(=O)N(C)C3CCN(C)CC3)c2N)cc1 | 117
65 | CCN(CC)S(=O)(=O)N(CC)Cc1ccc2c(c1)OCCO2 | 92.18
66 | CCc1ncc2c(n1)CN(Cc1nc(-c3ccco3)oc1C)CC2 | 106.4
67 | O[C@@H]1CN(Cc2ccncc2)C[C@H]1Oc1ccccc1 | 125.9

Reference: ChEMBL document CHEMBL3988442, “University of Dundee, Small-Polar-MMV Screening Library” (2021)
